RPL19A TOR yeast: RPL19A-GFP expression modulators in yeast, primary screen, cell-based, S. cerevisiae, multiplex flow cytometry, MLPCN; S. cerevisiae RPL19A-GFP strain, 3 h; hits give low values; percent response vs DMSO, % at 10 µM; 330,000 compounds, 0.3% hits; AID 2025, 2009;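 active = percent response vs DMSO below 50%; inconclusive = fewer than 70 events counted for the yeast strain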;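 note: median channel GFP fluorescence of the barcoded RPL19A-GFP strain; lower means less RPL19A-GFP as with rapamycin TOR inhibition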
VLA-4 inh: inhibition in human VLA-4 binding assay, primary screen, VLA-4 allosteric modulator project, MLPCN library, flow cytometry, VLA-4 expressing cells; inhibition, % (about 7 µM as worked out from the volumes in the protocol); Integrin alpha-4 (Homo sapiens), P13612; AID 2557, 2010; 330,000 compounds, 0.2% hits; ligand binding flow cytometry; in the data active = inhibition above about 50%
Target sequence (P13612 whole entry, looked up): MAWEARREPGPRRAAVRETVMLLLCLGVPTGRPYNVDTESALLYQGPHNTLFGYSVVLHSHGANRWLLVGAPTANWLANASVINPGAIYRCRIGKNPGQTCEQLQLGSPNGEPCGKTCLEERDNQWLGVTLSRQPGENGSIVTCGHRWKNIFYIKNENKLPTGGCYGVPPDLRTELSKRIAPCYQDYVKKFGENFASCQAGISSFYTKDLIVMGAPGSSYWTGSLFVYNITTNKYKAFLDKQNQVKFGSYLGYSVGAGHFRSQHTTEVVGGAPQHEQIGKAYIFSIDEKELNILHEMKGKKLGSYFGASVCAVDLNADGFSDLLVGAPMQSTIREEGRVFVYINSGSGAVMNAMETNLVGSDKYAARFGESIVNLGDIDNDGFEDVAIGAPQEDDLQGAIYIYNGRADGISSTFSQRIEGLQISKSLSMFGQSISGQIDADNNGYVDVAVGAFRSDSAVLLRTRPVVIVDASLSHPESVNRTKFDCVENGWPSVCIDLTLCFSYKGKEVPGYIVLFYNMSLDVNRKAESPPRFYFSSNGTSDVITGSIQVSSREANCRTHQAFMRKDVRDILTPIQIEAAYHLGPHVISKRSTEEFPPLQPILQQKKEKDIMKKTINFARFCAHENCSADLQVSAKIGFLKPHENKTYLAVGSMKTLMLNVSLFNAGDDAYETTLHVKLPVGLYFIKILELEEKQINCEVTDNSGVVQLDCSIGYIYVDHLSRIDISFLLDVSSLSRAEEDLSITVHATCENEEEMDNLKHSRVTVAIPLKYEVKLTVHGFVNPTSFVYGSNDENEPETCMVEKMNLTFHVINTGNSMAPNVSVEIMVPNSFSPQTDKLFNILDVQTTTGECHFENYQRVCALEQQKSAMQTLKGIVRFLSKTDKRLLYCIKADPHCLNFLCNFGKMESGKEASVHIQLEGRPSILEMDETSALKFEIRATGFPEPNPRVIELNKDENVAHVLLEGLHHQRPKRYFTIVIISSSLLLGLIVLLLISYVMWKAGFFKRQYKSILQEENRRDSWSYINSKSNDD
LAP4 TOR yeast: modulators of LAP4-GFP expression in yeast, primary screen, S. cerevisiae, multiplex flow cytometry, MLPCN library | GFP response vs DMSO, % at 10 µM | 320,000 compounds, 0.34% hits | AID 2023, 2009 | 3 h; median GFP as percent of DMSO wells;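 active = GFP response vs DMSO above a set limit, about the screen mean plus 3 SD, cut at about 150% in these data; inconclusive = under 70 cell events counted for the yeast strain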
MEP2-GFP yeast: modulators of MEP2-GFP levels in yeast, primary screen, S. cerevisiae, multiplex flow cytometry, MLPCN library | GFP response vs DMSO, % at 10 µM | S. cerevisiae MEP2-GFP strain, 3 h; 100% = DMSO control level | 330,000 compounds, 0.51% hits | AID 2016, 2009;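 active = GFP response versus DMSO above a set limit, roughly screen mean plus 3 SD, cut at about 180% in these data; inconclusive = fewer than 70 cells counted for a yeast strain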;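 note: median GFP fluorescence of the barcode-gated MEP2-GFP cells per well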
CIT2 TOR yeast: modulators of CIT2-GFP expression in yeast, primary screen, S. cerevisiae, GFP fusion, multiplex flow cytometry, MLPCN library; S. cerevisiae CIT2-GFP strain, 3 h; 100 means same as DMSO wells; GFP response vs DMSO, % at 10 µM; 320,000 compounds, 0.065% hits; AID 2029, 2009;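 active = GFP response relative to DMSO above a set limit, near the screen mean plus 3 SD, cut at about 150% in these data; inconclusive = Fewer than 70 cells measured for a yeast strain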;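 note: ratio of well median GFP fluorescence to mean of DMSO wells on the plate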
AGP1-GFP MLPCN: modulators of AGP1-GFP expression in yeast TOR pathway, primary screen, cell-based, multiplex flow cytometry, S. cerevisiae, MLPCN library; 320,000 compounds, 0.02% hits; GFP response vs DMSO, % at 10 µM; 3 h; GFP as percent of DMSO wells; AID 2066, 2009;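 active = GFP response relative to DMSO above a set limit, near screen average plus 3 SD, cut at about 150% in these data; inconclusive = fewer than 70 cells counted for the yeast strain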;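 note: median GFP channel fluorescence of the gated AGP1 strain per well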
Large screens that a line does not name were inactive; [ ] = dose if it differs, or a comment. Compounds with a hit are over-represented: about 1.1% of the library has one in this group of screens.

Cc1ccc([C@@H]2CC=C(C(=O)O)[C@H](c3cccc(F)c3)N2S(=O)(=O)c2ccccc2C)cc1	none
COc1ccccc1N1CCN(C(=O)c2cc(=O)c3c(C)cc(C)cc3o2)CC1	RPL19A TOR yeast 40[may fluoresce violet], LAP4 TOR yeast inconclusive, MEP2-GFP yeast inconclusive, CIT2 TOR yeast inconclusive, AGP1-GFP MLPCN inconclusive
Cc1ccc(Cc2cc(-c3ccc(C)cc3)n[nH]c2=O)cc1	none
COc1cc(NC(=O)c2c(-c3ccccc3Cl)noc2C)c2ncccc2c1	RPL19A TOR yeast 18[may fluoresce violet], CIT2 TOR yeast inconclusive, AGP1-GFP MLPCN inconclusive
Cc1ccc(-n2nc(C)c3c(C)c(CCC(=O)O)c(C)nc32)cc1	LAP4 TOR yeast 150.6, MEP2-GFP yeast 184.6
COc1ccc(C)cc1NC(=O)c1cc(S(=O)(=O)N2CCOCC2)cn1C	none
Cn1c(NC2CCCCC2)cc(=O)n(C)c1=O	none
CC(=O)n1cc(Nc2ccc([N+](=O)[O-])cc2)c2ccccc21	none
CC1CCN(c2nc3c(=O)[nH]c(N)nc3n2[C@@H]2O[C@H](CO)[C@@H](O)[C@H]2O)CC1	MEP2-GFP yeast active[may fluoresce violet], CIT2 TOR yeast inconclusive, AGP1-GFP MLPCN inconclusive
COCCCNC(=S)Nc1cccc(SC)c1	RPL19A TOR yeast 41[may fluoresce violet], MEP2-GFP yeast 243[may fluoresce violet], CIT2 TOR yeast inconclusive, AGP1-GFP MLPCN inconclusive
CCN(CC)S(=O)(=O)c1ccc2[nH]c(=O)cc(C(=O)NCC3CCCO3)c2c1 (centres undefined)	none
CCC(=O)N1c2ccc(S(=O)(=O)CCC(=O)Nc3nccs3)cc2CC1C (centres undefined)	RPL19A TOR yeast 29[may fluoresce violet], LAP4 TOR yeast inconclusive, MEP2-GFP yeast inconclusive, CIT2 TOR yeast inconclusive, AGP1-GFP MLPCN inconclusive
CCOC(=O)C(=O)c1cn(C2OCC(OC(C)=O)C(OC(C)=O)C2OC(C)=O)c2ccccc12 (centres undefined)	RPL19A TOR yeast 43[may fluoresce violet], CIT2 TOR yeast inconclusive
CCCCC1(C)NC(=O)N(CC(=O)N2CCc3ccccc32)C1=O (centres undefined)	none
CC(OC(=O)CSc1ccc([N+](=O)[O-])cc1)C(=O)NCc1ccccc1 (centres undefined)	LAP4 TOR yeast 201
Cn1cc(C(=O)N2CCN(c3ccccn3)CC2)c(=O)c2cc(S(=O)(=O)N3CCOCC3)ccc21	none
Brc1ccc2ncnc(NCc3ccco3)c2c1	none
O=c1cc(-c2c(F)c(F)c(F)c(F)c2F)oc2c(F)c(F)c(F)c(F)c12	LAP4 TOR yeast 177
CCN(CC)c1ccc(C2C(C(C)=O)C(=O)CC(C)(O)C2C(C)=O)cc1 (centres undefined)	RPL19A TOR yeast 14[may fluoresce violet], LAP4 TOR yeast inconclusive, MEP2-GFP yeast 249[may fluoresce violet], CIT2 TOR yeast inconclusive, AGP1-GFP MLPCN inconclusive
COc1c(OC)c2[nH]c(=O)cc3c4ccccc4n(c1=O)c23	RPL19A TOR yeast 18[may fluoresce violet], MEP2-GFP yeast 365[may fluoresce violet], CIT2 TOR yeast inconclusive, AGP1-GFP MLPCN inconclusive
CCc1cccc(C)c1NC(=O)C1CCN(c2nn3c(=O)cc(C)nc3s2)CC1	none
COC(=O)C(NC(=O)CCc1nnc2ccc(N3CCCCC3)nn12)C(C)C (centres undefined)	CIT2 TOR yeast inconclusive
Cc1cc(C(=O)N/N=C/c2ccncc2)c2ccccc2n1	none
Cc1ccc(NC(=O)CN(Cc2ccco2)Cc2ccccc2O)cc1C	none
N#Cc1ccccc1Sc1ccccc1C(=O)OCC(=O)N1CCN(C(=O)c2ccco2)CC1	RPL19A TOR yeast 15[may fluoresce violet], MEP2-GFP yeast 207[may fluoresce violet], CIT2 TOR yeast inconclusive, AGP1-GFP MLPCN inconclusive
COc1ncnc2c1oc1nc(C(C)C)c3c(c12)CC(C)(C)OC3	RPL19A TOR yeast 44[may fluoresce violet], MEP2-GFP yeast 531[may fluoresce violet] (no result: CIT2 TOR yeast)
Cc1cccc(C(CC(=O)O)n2cccc2)c1 (centres undefined)	MEP2-GFP yeast 401[may fluoresce violet], CIT2 TOR yeast inconclusive, AGP1-GFP MLPCN inconclusive
O=C(Nc1ccc(F)cc1)C1CCCN(c2cnccn2)C1 (centres undefined)	LAP4 TOR yeast 152
O=[N+]([O-])c1cccc(-c2ccc(/C=N/Nc3nc(N4CCCCC4)nc(N4CCCCC4)n3)o2)c1	LAP4 TOR yeast 152
CC(=O)NC1(C(F)(F)F)C(=O)Nc2c1c(=O)[nH]c(=O)n2CCc1ccccc1 (centres undefined)	MEP2-GFP yeast 176
Cc1cc(C)cc(C(=O)NCC(=O)N2CCC(C(N)=O)CC2)c1	none
Cc1onc(-c2ccccc2)c1C(=O)N1CCC(C)CC1	LAP4 TOR yeast 160, MEP2-GFP yeast 221
CC1(C)CC(=O)C=C(Nc2ccc(Cl)c(Br)c2)C1	none
Cc1cc2nnc(SCC(=O)NC3CCCCC3)n2c(N)n1	none
O=C(COc1ncnc2ccccc12)N1CCOCC1	none
CCC12CC3CC(C1)CC(C(=O)O)(C3)C2	MEP2-GFP yeast 183[may fluoresce violet], CIT2 TOR yeast inconclusive
Cc1cccn2c(=O)c3cc(C(=O)NCCc4ccccc4)c(=N)n(Cc4ccco4)c3nc12	MEP2-GFP yeast 400[may fluoresce violet], CIT2 TOR yeast inconclusive, AGP1-GFP MLPCN inconclusive
Cc1ccc(-n2nc3c(c2NC(=O)CC(C)C)CS(=O)(=O)C3)c(C)c1	none
COc1ccc(C(=O)N[C@H]2CCCCNC2=O)cc1OC1CCN(C(C)C)CC1	none
Cc1ccc(S(=O)(=O)N2CCOCC2)cc1NC(=O)c1cc2c(s1)CCC2	none
Cc1cc(NC(=O)c2ccno2)no1	CIT2 TOR yeast 156[may fluoresce green]
C=CCn1c(SCC(=O)N(CCOC)c2c(N)n(CC(C)C)c(=O)[nH]c2=O)nc2ccccc21	none
COc1ccc(S(=O)(=O)N2CCOCC2)cc1C(C)C	none
COc1cccc(NC(=O)c2c(C)nn(-c3ccccc3)c2Cl)c1	none
Cc1cc(C)nc(-n2ncc3c2CC(c2ccccc2)CC3=O)n1 (centres undefined)	none
CCC(=O)OC1(C)C(=O)C=C2C=C(CCCC(=O)OC)OC=C2C1=O (centres undefined)	none
COc1cc(OCc2ccccc2)c(C(=O)/C=C/c2ccc3c(c2)OCO3)c(OC)c1OC	none
COc1ccc(CCn2c3c(c(=O)[nH]c2=O)C(NC(=O)c2cccs2)(C(F)(F)F)C(=O)N3)cc1OC (centres undefined)	none
CN1CCN(/N=C/c2c3ccccc3c(Cl)c3ccccc23)CC1	VLA-4 inh 57.2, LAP4 TOR yeast 162.7
COc1ccc2c(c1)cc(C(=O)N[C@@H](Cc1ccccc1)C(=O)O)n2C	RPL19A TOR yeast 18[may fluoresce violet], MEP2-GFP yeast 467[may fluoresce violet], CIT2 TOR yeast inconclusive, AGP1-GFP MLPCN inconclusive
COc1ccccc1C1CCN(Cc2c(C)[nH]c3ccccc23)CC1	LAP4 TOR yeast 152, MEP2-GFP yeast 201
O=S(=O)(c1cccc(S(=O)(=O)N2CCOCC2)c1)N1CCCCC1	RPL19A TOR yeast 40[may fluoresce violet], MEP2-GFP yeast 279[may fluoresce violet], CIT2 TOR yeast inconclusive, AGP1-GFP MLPCN inconclusive

Screening results as filed in PubChem BioAssay.
